This is an account of results in PubChem BioAssay AID540341 (National Center for Advancing Translational Sciences (NCATS), 2011).

Inconclusive results are not listed. Values without a mark were called inactive. Calls follow the shape of the dose curve; as a rule, active = well fitted curve in the direction sought with a large enough effect; inconclusive = small, poorly fitted or top-dose-only effect, or another doubt; inactive = no such curve, though single readings can be large or run the other way.

Lysosomal acid glucosylceramidase (Homo sapiens), sequence (P04062 whole entry, looked up): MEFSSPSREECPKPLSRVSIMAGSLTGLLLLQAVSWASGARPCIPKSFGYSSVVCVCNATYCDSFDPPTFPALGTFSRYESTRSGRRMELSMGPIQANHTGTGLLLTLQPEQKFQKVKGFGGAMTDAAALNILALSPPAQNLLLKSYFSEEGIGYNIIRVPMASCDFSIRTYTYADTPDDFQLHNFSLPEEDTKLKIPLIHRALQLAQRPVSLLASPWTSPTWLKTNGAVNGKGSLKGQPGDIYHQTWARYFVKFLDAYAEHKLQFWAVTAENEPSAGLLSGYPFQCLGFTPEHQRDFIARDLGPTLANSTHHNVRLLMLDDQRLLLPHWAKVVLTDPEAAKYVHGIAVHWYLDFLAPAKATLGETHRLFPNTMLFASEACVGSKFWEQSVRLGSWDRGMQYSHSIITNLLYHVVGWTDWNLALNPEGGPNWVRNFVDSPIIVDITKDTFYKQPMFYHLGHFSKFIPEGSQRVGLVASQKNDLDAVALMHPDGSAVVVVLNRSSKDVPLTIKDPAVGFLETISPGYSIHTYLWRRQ

For the experiment, the target named is Lysosomal acid glucosylceramidase (Homo sapiens) (UniProt P04062). Put plainly: Activators of Human alpha-Glucosidase as a Potential Chaperone Treatment of Pompe Disease: Glucocerebrosidase Counter Screen. To be noted: Purified GBA enzyme, 4MU-beta-glucoside fluorescence, 40 min; series mostly up to 57.1 µM; activity change, negative = inhibition: at the top concentration. An excerpt:
Alpha-glucosidase is responsible for hydrolysis of terminal, non-reducing 1,4-linked alpha-D-glucose residues with release of alpha-D-glucose. It is a lysosomal hydrolase that is required for the degradation of a small percentage (1-3%) of cellular glycogen in human. Deficiency of this enzyme results in glycogen-storage disease type II (GSDII), also referred to as Pompe disease, an autosomal recessive disorder. Structurally normal glycogen is accumulated in lysosomes and cytoplasm in affected patients, primarily in muscle tissues. Excessive glycogen storage within lysosomes may interrupt normal functioning of other organelles and leads to cellular injury. In turn, this leads to enlargement and dysfunction of the entire organ involved (eg, cardiomyopathy and muscle weakness). It has reported that the improper folding and trafficking of alpha-glucosidase resulting from the genetic mutations may account for a significant number of Pompe patients. […] We optimized this alpha-glucosidase assay in 1536-well plate format for identifying the novel small molecule inhibitors with the structures other than the sugar analogs in order to develop the new pharmacological chaperones. NIH Chemical Genomics Center [NCGC] NIH Molecular Libraries Probe Production Centers Network [MLPCN] MLPCN Grant: MH086442-01 Assay Submitter (PI): Wei Zheng
This is a fluorogenic enzyme assay with 4-methylumbelliferyl-beta-D-glucopyranoside as the substrate and purified wildtype glucocerebrosidase as the enzyme preparation. Upon the hydrolysis of this fluorogenic substrate, the resulting product, […] which can be detected by a standard fluorescence plate reader. Data were normalized to the controls for basal activity (without enzyme) and 100% activity (with enzyme). The AC50 values were determined from concentration-response data modeled with the standard Hill equation. Assay buffer: 50 mM citric acid (titrated with potassium phosphate to pH 5.0), 100 mM potassium chloride, 10 mM sodium chloride, 1 mM magnesium chloride, 0.01% Tween-20. 1536-well assay protocol: (1) Add 2 ul/well of glucocerebrosidase enzyme solution (5 nM final) (2) Add 23 nL compounds in DMSO solution. The final titration was 0.5 nM to 58 uM. (3) Add 2 ul of substrate (1 mM final) (4) Incubate at 37C for 40 min. (5) Add 2 ul stop solution (1M NaOH and 1M Glycine mixture, pH 10) (6) Detect the assay plate in a ViewLux plate reader (PerkinElmer) with Ex=365 nm and Em=440nm. Keywords: Glucocerebrosidase, beta-glucosidase, Gaucher Disease, pharmacological chaperone, chaperone therapy, high throughput screening, glucocerebrosidase inhibitor, MLSMR, MLSCN, NIH Roadmap, qHTS and NCGC
Background: Counterscreens check selectivity or assay interference.
Turning to `CCCN1CNc2c(c(=O)[nH]c(=S)n2CCC(C)(C)C)C1`, the “activity change, negative = inhibition” value is 0%.

In the case of `COc1ccc(C#Cc2cnc(Cl)c3cncnc23)cc1OC`, the “activity change, negative = inhibition” value was 1.38% [at 48.8 µM].

In the case of `COc1ccc(C#Cc2c[nH]c(=O)c3cncnc23)cc1OC`, the “activity change, negative = inhibition” value is -3.96%.

As to `COc1ccc(CCn2c3c(c(=O)[nH]c2=S)CN(c2ccccc2)CN3)cc1OC`, the “activity change, negative = inhibition” value was 0%.

`CCCN1CNc2c(c(=O)[nH]c(=S)n2CCc2cc(Cl)cc(Cl)c2)C1`: the “activity change, negative = inhibition” value was -2.31% [at 48.8 µM].

`OCCNc1nc(-c2cccs2)nc2ccccc12`: the “activity change, negative = inhibition” value is 0%.

On to `CCCN1CNc2c(c(=O)[nH]c(=S)n2CCc2ccc(C)c(C)c2)C1`, for which the “activity change, negative = inhibition” value was 0%.

Turning to `CCCN1CNc2c(c(=O)[nH]c(=S)n2CCc2ccc3c(c2)OCCO3)C1`, the “activity change, negative = inhibition” value was 0%.

For the compound `COc1ccc(CCn2c(=S)[nH]c(=O)c3[nH]cnc32)cc1OC`, the “activity change, negative = inhibition” value was -5.98%.

Turning to `COc1ccc(CCn2c(=S)[nH]c(=O)c3c(C)cc(C)nc32)cc1OC`, the “activity change, negative = inhibition” value was -5.66%.

For the compound `COc1ccc(CCn2c3c(c(=O)[nH]c2=S)CN(C)CN3)cc1OC`, the “activity change, negative = inhibition” value is 0%.

As to `O=S(=O)(c1ccc(Cl)cc1)N1CCN(c2nc(Nc3cc(Cl)ccc3O)nc3ccccc23)CC1`, the “activity change, negative = inhibition” value was 0% [at 48.8 µM].

Regarding `CCCN1CNc2c(c(=O)[nH]c(=S)n2CCc2cccc(Cl)c2Cl)C1`, the “activity change, negative = inhibition” value is -9.82%.

For `CCCN1CNc2c(c(=O)[nH]c(=S)n2CCc2ccsc2)C1`, the “activity change, negative = inhibition” value was 0%.

As for `CCCN1CNc2c(c(=O)[nH]c(=S)n2Cc2ccc(OC)c(OC)c2)C1`, the “activity change, negative = inhibition” value is 0%.

`O=S(=O)(c1ccc(Cl)cc1)N1CCN(c2nc(-c3cccs3)nc3ccccc23)CC1`: the “activity change, negative = inhibition” value was 0%.

`COc1ccc(CCn2c3c(c(=O)[nH]c2=S)CN(C(C)C)CN3)cc1OC`: the “activity change, negative = inhibition” value is 0%.

As for `COc1ccc(CCc2c[nH]c(=O)c3cncnc23)cc1OC`, the “activity change, negative = inhibition” value is 2.44%.

On to `CCCN1CNc2c(c(=O)[nH]c(=S)n2CCc2cc(C)ccc2C)C1`, for which the “activity change, negative = inhibition” value was 0%.

On to `c1csc(-c2nc(NCC3CCCO3)c3ccccc3n2)c1` (stereo unspecified), for which the “activity change, negative = inhibition” value was 0% [at 48.8 µM].

For the compound `CCCN1CNc2c(c(=O)[nH]c(=S)n2CCc2cc(Cl)ccc2Cl)C1`, the “activity change, negative = inhibition” value was -1.89% [at 48.8 µM].

As to `CCCN1CNc2c(c(=O)[nH]c(=S)n2CCc2ccc(C)cc2C)C1`, the “activity change, negative = inhibition” value was -4.57%.

With `CCCN1CNc2c(c(=O)[nH]c(=S)n2CCc2c(C)cccc2C)C1`, the “activity change, negative = inhibition” value is 0%.

In the case of `CCCN1CNc2c(c(=O)[nH]c(=O)n2CCc2ccc(OC)c(OC)c2)C1`, the “activity change, negative = inhibition” value is 0%.

With `CCCN1CNc2c(c(=O)[nH]c(=S)n2CCc2cccc(C)c2C)C1`, the “activity change, negative = inhibition” value is 0.391%.

As to `COc1ccc(CCn2c(=S)[nH]c(=O)c3nccnc32)cc1OC`, the “activity change, negative = inhibition” value was 0%.
